Bioassay records as filed in PubChem.
Only a selection was taken, and hits are over-represented in it overall.
Dicer processing: blocks human Dicer maturation of pre-miR-21 | cat-ELCCA pre-miR-21 Dicer processing, chemiluminescence; hits give high values | z-score at 25 µM | 47,000 tested, 6% active | AID 1347074; in the data active = z-score above about 3, passing the limit was not always enough;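 also: plate controls were vehicle for no effect and no enzyme for full effect; higher signal means more uncleaved substrate so more Dicer inhibition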
Numbers without * were called inactive.

SMILES	Dicer processing
CCC(Sc1nnc2c3ccccc3n(C)c2n1)C(=O)NC(C)c1ccccc1 (stereo not drawn)	1.1
O=C(CSc1nnnn1-c1ccccc1)Nc1nsc(-c2ccc(Cl)cc2)n1	2.4
COC(=O)c1sc(SC)c(S(=O)(=O)C(C)C)c1Cl	0.05
CNS(=O)(=O)Cc1ccc([N+](=O)[O-])cc1	-1.9
O=C(Oc1ccc(NC2=NS(=O)(=O)c3ccccc32)cc1)c1cccs1	1.4
Cc1cc(=O)oc2cc(NS(=O)(=O)c3ccc(F)cc3)ccc12	0.84
CCc1cc(C(=O)c2ccc(OC)cc2)c(NC(=O)c2ccc(F)cc2)s1	-1.6
Clc1ccc(Oc2ccc3nnc(-c4ccccc4)n3n2)c(Cl)c1	1.1
Cc1cc(F)ccc1S(=O)(=O)Nc1c(C)n(C)n(-c2ccccc2)c1=O	-0.46
CC(=O)O[C@]1(C(C)=O)CC[C@H]2[C@@H]3C=C(Cl)C4=CC(=O)[C@@H]5C[C@@H]5[C@]4(C)[C@H]3CC[C@@]21C	-1.5
O=C(O)CCCN1C(=O)C(=O)/C(=C(/O)c2ccccc2)C1c1ccc(Br)cc1 (stereo not drawn)	3.9*
CCOC(=O)c1sc(NC2=NS(=O)(=O)c3ccccc32)c(C(=O)OCC)c1C	-0.58
Clc1ccccc1CNc1nc2ccccc2n1CCN1CCOCC1	6.5*
N#CC(Nc1ccc(I)cc1)c1ccccc1 (stereo not drawn)	2.2
CNC(=S)NNC(=O)c1sc2nc(C)cc(C)c2c1N	4.6*
C[N+](C)=C/C=C(\N)SCc1cc(F)cc2c1OCOC2	0.29
CCc1sc(NC2=NS(=O)(=O)c3ccccc32)nc1-c1ccccc1	-0.27
O=C(Oc1ccc(C(F)(F)F)cc1[N+](=O)[O-])c1ccc([N+](=O)[O-])cc1	-2.3
O=C1c2cccc3cccc(c23)C(=O)N1CCCCO	1.4
COc1ccccc1CNc1nc2ccccc2n1CCN1CCOCC1	6.2*
CSc1nc(-c2ccco2)nn1C(=O)c1ccc(C)cc1	3.2*
COC(=S)Nc1cc(Cl)cc(Cl)c1	-0.61
CSC1=NCCN1C(=O)c1ccc(Cl)cc1	-0.28
CCc1cc(CC)c(NC(=O)C(C)(C)C)c(CC)c1	-0.83
O=[N+]([O-])c1cc(S(=O)(=O)c2ccccc2)cs1	-0.16
SMILES	Dicer processing
C[C@H]1O[C@@H](n2cc(F)c(=O)[nH]c2=O)[C@H](O)[C@@H]1O	3.1*
O=c1c2ccccc2nc(/C=C/c2ccco2)n1Cc1ccccc1	3*
CCc1n(CC(O)COc2cccc(C)c2)c2ccccc2[n+]1C (stereo not drawn)	-0.47
CCOC(=O)c1sc2nc(SCc3ccccc3)nc(-c3ccc(Cl)cc3)c2c1N	-0.59
CCn1cc(C(=O)O)c(=O)c2cnc(N3CCCC3)nc21	4.5*
Clc1ccc(Nc2nc(-c3ccncc3)nc3ccccc23)cc1	4*
CC1(C)CC(N2CCCCC2)=CC(=S)S1	0.21
Cc1ccc(/C(O)=C2/C(=O)C(=O)N(c3ccc(O)cc3)C2c2ccccc2)cc1 (stereo not drawn)	0.95
COC(=O)c1sc(Br)c(Br)c1OC(=O)c1ccc(Cl)cc1	-1.2
O=S(=O)(Nc1ncccn1)c1ccc(F)cc1	-1.4
Cc1nc(C)c(-c2csc(Nc3ccc(C(=O)O)cc3)n2)s1	-1.9
O=C(CSc1ccc2ccccc2n1)Nc1nsc(-c2ccccc2)n1	2.1
COc1cc(C2C(C(=O)OCC3CCCO3)=C(C)NC3=C2C(=O)CC(c2cccs2)C3)ccc1O (stereo not drawn)	1.9
Clc1ccccc1/C=N/Nc1nc(-c2cc(-c3ccccc3)no2)cs1	2.7
CS(=O)(=O)c1scc(-c2ccccc2)c1C#N	-1.1
COc1ccc(-c2cc(C(F)(F)F)n3nc(N)nc3n2)cc1OC	5.5*
Cc1c(S(=O)(=O)NCCc2ccccn2)sc2ccc(Cl)cc12	-0.52
CN1c2ccccc2C(=O)C(=C2SCCS2)S1(=O)=O	0.91
O=C(Oc1ccc(OC(=O)c2ccco2)c(Cl)c1)c1ccco1	7.4*
COc1cc2c(cc1OC)-c1c(C#N)c(-c3ccc(Cl)cc3)c(C(=O)c3cccs3)n1CC2	-0.34
COC(=O)Cc1nc(NC(=O)C2CCC2C(=O)O)sc1C (stereo not drawn)	3.3*
CC1(C)C(=O)N(O)C(C)(C)C(=O)N1O	0.44
CC(C)(C)/C(O)=C/c1nc2cc([N+](=O)[O-])ccc2[nH]c1=O	0.03
CCCCNC(=O)NS(=O)(=O)c1ccccc1Cl	-1.4
COc1ccc(N2C(=O)CC(NCCc3c[nH]c4ccc(Cl)cc34)C2=O)cc1 (stereo not drawn)	-0.9
CC(C)(C)OC(=O)C(C)(C)Sc1ccc(Cl)cc1	0.42
COC(=O)C1=C(C)NC2=C(C(=O)C(C(=O)OC)C(C)C2)C1c1ccc2c(c1)OCO2 (stereo not drawn)	-1.6
Cc1cccc(-c2nnc(-c3ccccc3)o2)c1	2.6
CC(C)c1ccc(C(=O)CC2(O)C(=O)Nc3ccccc32)cc1 (stereo not drawn)	-1.4
Oc1ccccc1-c1nc2ccccc2[nH]1	3.2*
